Measured values taken from PubChem BioAssay (EPA / NIEHS).
Calls of active or inactive are those of the source. How the source made its calls: active means hit-call score of the fitted dose curve at least 0.9, where 1 is the maximum; inactive means score below 0.9.

Legend:
[1] = ATG_GRE_CIS: Attagene CIS-FACTORIAL HepG2 Assay for human Glucocorticoid Response Elements (GRE) (AID 2282947); details: HepG2 GRE cis-reporter, Attagene multiplex mRNA; actives raise or lower the signal
Procedure, shortened: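 HepG2, transient cis-reporter transfection, 24 h. Reporter mRNA: RT-PCR then CE, fluorescence. Fit both directions vs DMSO.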

[2] = ATG_ISRE_CIS: Attagene CIS-FACTORIAL HepG2 Assay for human Interferon Regulatory Factor 1 (IRF1) binding to an Interferon-Stimulated Response Element (ISRE) (AID 2282948); details: HepG2 ISRE cis-reporter (Attagene), mRNA transcription readout; actives raise or lower the signal
Procedure, shortened: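 Multiplexed mRNA reporter readout in human liver HepG2 cells: cis-element-driven reporters transfected, compound added for 24 h, transcripts amplified, fluorescently labelled and sized by capillary electrophoresis; curve fitting bidirectional against DMSO.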

[3] = ATG_M_32_CIS: Attagene CIS-FACTORIAL HepG2 Assay for M32 Transcription Factor (Internal Marker) (AID 2282949); details: HepG2 Attagene cis-factorial M32 reporter, mRNA; actives raise or lower the signal;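 further: background control marker of the multiplexed CIS panel rather than a real target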
Procedure, shortened: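 Using DMSO as baseline, bidirectional curve fits were applied to reporter mRNA signals. These came from transiently transfected HepG2 cells exposed for 24 h, with RNA analysed by RT-PCR, FAM primer extension, HpaI digestion and CE.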

[4] = ATG_M_06_CIS: Attagene CIS-FACTORIAL HepG2 Assay for M06 Transcription Factor (Internal Marker) (AID 2282950); details: HepG2 Attagene CIS-FACTORIAL M06 internal marker reporter; actives raise or lower the signal
Procedure, shortened: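 Steps: transfect HepG2 with multiplexed cis-element reporter constructs; dose chemical 24 h; extract RNA with DNase treatment; reverse-transcribe, PCR-amplify, 6-FAM label, HpaI digest; separate fragments by capillary electrophoresis. Activity fitted both directions versus DMSO.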

[5] = target: Hypoxia-inducible factor 1-alpha (Homo sapiens) (UniProt Q16665); experiment: ATG_HIF1a_CIS: Attagene CIS-FACTORIAL HepG2 Assay for human Hypoxia Inducible Factor 1 (HIF1A) (AID 2282951); details: HepG2 Attagene cis-factorial HIF1a reporter transcription; actives raise or lower the signal
Chain of Hypoxia-inducible factor 1-alpha (Homo sapiens) (Q16665 whole entry, looked up): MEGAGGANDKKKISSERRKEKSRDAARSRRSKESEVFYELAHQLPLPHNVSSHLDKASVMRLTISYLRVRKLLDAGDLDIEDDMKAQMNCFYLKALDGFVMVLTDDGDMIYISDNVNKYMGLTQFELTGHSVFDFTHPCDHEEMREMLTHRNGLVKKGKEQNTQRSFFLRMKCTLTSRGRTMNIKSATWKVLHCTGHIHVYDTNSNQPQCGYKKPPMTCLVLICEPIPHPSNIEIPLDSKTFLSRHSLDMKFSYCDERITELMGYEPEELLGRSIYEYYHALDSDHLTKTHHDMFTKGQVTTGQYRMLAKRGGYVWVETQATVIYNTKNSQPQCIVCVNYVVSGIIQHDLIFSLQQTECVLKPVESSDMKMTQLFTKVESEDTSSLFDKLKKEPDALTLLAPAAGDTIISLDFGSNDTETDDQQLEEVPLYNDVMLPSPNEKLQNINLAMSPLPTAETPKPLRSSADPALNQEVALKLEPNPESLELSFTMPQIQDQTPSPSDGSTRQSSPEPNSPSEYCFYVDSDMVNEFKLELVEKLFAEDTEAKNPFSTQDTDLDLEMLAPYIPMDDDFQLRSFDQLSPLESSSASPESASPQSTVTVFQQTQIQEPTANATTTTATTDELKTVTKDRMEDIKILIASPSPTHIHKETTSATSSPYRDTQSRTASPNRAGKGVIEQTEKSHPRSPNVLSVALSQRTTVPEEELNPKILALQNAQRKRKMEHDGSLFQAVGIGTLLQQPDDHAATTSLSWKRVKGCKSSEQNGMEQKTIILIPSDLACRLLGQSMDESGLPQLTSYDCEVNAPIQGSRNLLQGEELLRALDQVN
Procedure, shortened: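 Measures endogenous transcription-factor activity through cis-regulated reporter mRNA in HepG2. Cells dosed 24 h; transcripts quantified by RT-PCR with 6-FAM-labelled products separated by capillary electrophoresis; DMSO serves as negative control.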

[6] = target: Hepatocyte nuclear factor 6 (Homo sapiens) (UniProt Q9UBC0); experiment: ATG_HNF6_CIS: Attagene CIS-FACTORIAL HepG2 Assay for human Hepatocyte Nuclear Factor 6 (HNF6) (AID 2282952); details: HepG2 Attagene cis-factorial HNF6 reporter transcription; actives raise or lower the signal
Chain of Hepatocyte nuclear factor 6 (Homo sapiens) (Q9UBC0 whole entry, looked up, the tested form may be a part): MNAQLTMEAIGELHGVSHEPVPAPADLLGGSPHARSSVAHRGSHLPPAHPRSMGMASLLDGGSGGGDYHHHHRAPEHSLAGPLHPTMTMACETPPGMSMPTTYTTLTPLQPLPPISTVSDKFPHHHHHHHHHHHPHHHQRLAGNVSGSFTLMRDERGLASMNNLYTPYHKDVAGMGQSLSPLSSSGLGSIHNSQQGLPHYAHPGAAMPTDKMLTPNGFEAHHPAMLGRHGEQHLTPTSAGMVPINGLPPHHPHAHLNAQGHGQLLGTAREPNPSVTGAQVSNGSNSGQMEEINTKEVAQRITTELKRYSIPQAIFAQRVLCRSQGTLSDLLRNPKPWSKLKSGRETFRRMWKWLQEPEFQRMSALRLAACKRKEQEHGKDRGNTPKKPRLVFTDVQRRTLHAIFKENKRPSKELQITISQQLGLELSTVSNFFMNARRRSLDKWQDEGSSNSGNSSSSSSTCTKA
Procedure, shortened: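 First, HepG2 cells were transfected with the multiplexed cis reporter library and dosed with chemical for 24 h. Next, RNA was reverse-transcribed, PCR-amplified and fluorescently labelled. Finally, HpaI-digested fragments were read by capillary electrophoresis.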

[7] = target: Heat shock factor protein 1 (Homo sapiens) (UniProt Q00613); experiment: ATG_HSE_CIS: Attagene CIS-FACTORIAL HepG2 Assay for human Heat Shock Transcription Factor 1 (HSE) (AID 2282953); details: HepG2 HSE cis-reporter, Attagene RNA transcription; actives raise or lower the signal
Chain of Heat shock factor protein 1 (Homo sapiens) (Q00613 whole entry, looked up, the tested form may be a part): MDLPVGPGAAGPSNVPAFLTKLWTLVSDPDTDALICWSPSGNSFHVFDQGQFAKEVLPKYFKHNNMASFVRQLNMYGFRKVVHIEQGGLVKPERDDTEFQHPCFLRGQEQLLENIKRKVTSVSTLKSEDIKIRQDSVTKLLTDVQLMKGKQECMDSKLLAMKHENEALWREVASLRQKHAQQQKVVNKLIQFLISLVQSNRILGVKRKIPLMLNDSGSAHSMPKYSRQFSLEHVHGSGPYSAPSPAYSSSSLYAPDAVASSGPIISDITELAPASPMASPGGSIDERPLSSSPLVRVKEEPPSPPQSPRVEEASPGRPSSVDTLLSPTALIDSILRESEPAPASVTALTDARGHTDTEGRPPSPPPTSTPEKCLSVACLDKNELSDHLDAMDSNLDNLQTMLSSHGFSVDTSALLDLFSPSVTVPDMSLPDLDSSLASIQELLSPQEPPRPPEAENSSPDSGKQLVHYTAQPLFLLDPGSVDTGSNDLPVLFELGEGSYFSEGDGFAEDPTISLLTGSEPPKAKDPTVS
Procedure, shortened: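 Cells were transfected with cis-element-driven reporter constructs, dosed for 24 h, then total RNA was reverse-transcribed and reporter cDNA amplified, FAM-labelled and digested with HpaI. Fragments were resolved by capillary electrophoresis; gain or loss was fitted against DMSO.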

[8] = ATG_MRE_CIS: Attagene CIS-FACTORIAL HepG2 Assay for human Metal Responsive Element (MRE) (AID 2282954); details: HepG2 MRE cis-reporter transcription, Attagene multiplex; actives raise or lower the signal
Procedure, shortened: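 Readout: capillary electrophoresis of 6-FAM-labelled, HpaI-digested RT-PCR reporter products. System: HepG2 cells carrying transient multiplexed cis reporters, dosed 24 h. Analysis: bidirectional fit, DMSO baseline.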

[9] = ATG_PBREM_CIS: Attagene CIS-FACTORIAL HepG2 Assay for human Phenobarbital-responsive Enhancer Module (PBREM) (AID 2282955); details: HepG2 PBREM cis-reporter, Attagene multiplexed transcription; actives raise or lower the signal
Procedure, shortened: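 Fluorescence of labelled reporter cDNA fragments, resolved by capillary electrophoresis, gives mRNA induction in transfected HepG2 cells treated for 24 h; DMSO serves as negative control and baseline.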

[10] = target: Paired box protein Pax-6 (Homo sapiens) (UniProt P26367); experiment: ATG_Pax6_CIS: Attagene CIS-FACTORIAL HepG2 Assay for human Paired Box 6 (PAX6) (AID 2282956); details: HepG2 CIS-FACTORIAL PAX6 reporter transcription, RNA readout; actives raise or lower the signal
Chain of Paired box protein Pax-6 (Homo sapiens) (P26367 whole entry, looked up): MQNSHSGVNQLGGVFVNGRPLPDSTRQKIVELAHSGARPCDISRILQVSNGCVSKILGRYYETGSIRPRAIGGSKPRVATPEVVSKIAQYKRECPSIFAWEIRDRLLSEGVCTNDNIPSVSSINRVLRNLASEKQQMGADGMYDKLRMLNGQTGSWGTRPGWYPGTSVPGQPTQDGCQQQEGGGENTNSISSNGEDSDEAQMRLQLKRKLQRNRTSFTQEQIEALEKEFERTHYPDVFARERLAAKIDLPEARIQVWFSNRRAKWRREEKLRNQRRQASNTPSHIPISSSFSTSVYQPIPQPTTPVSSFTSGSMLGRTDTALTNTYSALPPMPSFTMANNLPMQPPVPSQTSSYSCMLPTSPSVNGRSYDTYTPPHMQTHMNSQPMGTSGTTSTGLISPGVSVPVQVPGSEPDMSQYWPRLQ
Procedure, shortened: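 Fluorescent RT-PCR products separated by capillary electrophoresis report PAX6-linked promoter mRNA in HepG2 cells 24 h post-dose. Curves fitted bidirectionally, DMSO as negative control.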

[11] = ATG_PXRE_CIS: Attagene CIS-FACTORIAL HepG2 Assay for human Pregnane X Receptor Element (PXRE) (AID 2282957); details: HepG2 Attagene CIS-FACTORIAL PXRE reporter, mRNA; actives raise or lower the signal
Procedure, shortened: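 After a 24 h chemical incubation, total RNA from transfected HepG2 cells was reverse-transcribed and reporter cDNA amplified, FAM-labeled, HpaI-digested and sized by capillary electrophoresis. DMSO served as baseline for bidirectional curve fitting.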

[12] = ATG_PPRE_CIS: Attagene CIS-FACTORIAL HepG2 Assay for human Peroxisome Proliferator-activated Response Element (PPRE) (AID 2282958); details: HepG2 PPRE cis-element reporter, Attagene transcription factor profiling; actives raise or lower the signal
Procedure, shortened: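 Cells are first transfected transiently with the multiplexed reporter library, then dosed for 24 h. Total RNA is reverse-transcribed, amplified, fluorescently end-labeled and HpaI-cut before capillary electrophoresis; activity is fitted bidirectionally against DMSO controls.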

[13] = ATG_RORE_CIS: Attagene CIS-FACTORIAL HepG2 Assay for human RAR-related Orphan Receptor Element (RORE) (AID 2282959); details: HepG2 Attagene cis-factorial RORE reporter, mRNA; actives raise or lower the signal
Procedure, shortened: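 Cells were HepG2 carrying transfected cis-regulated reporter constructs, dosed for 24 hours. Total RNA was reverse-transcribed and reporter cDNA amplified, fluorescently labeled and sized by capillary electrophoresis. Activity was fitted bidirectionally relative to DMSO.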

[14] = ATG_SREBP_CIS: Attagene CIS-FACTORIAL HepG2 Assay for human Sterol Regulatory Element Binding (SREBP) (AID 2282962); details: HepG2 Attagene cis-factorial SREBP reporter, mRNA; actives raise or lower the signal
Procedure, shortened: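 Endogenous factor activity is measured in HepG2 through multiplexed reporter units under cis-element control. Following a 24 h incubation, reporter transcripts are reverse-transcribed, PCR-amplified and sized by capillary electrophoresis; activity is fitted in both directions relative to DMSO.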

[15] = ATG_TA_CIS: Attagene CIS-FACTORIAL HepG2 Assay for human TA Basal Promoter (AID 2282964); details: HepG2 Attagene CIS-factorial TA basal promoter reporter; actives raise or lower the signal
Procedure, shortened: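 Steps: transfect HepG2 with MRTUs; dose 24 h; isolate RNA, DNase-treat, reverse-transcribe; PCR and FAM-label reporter cDNA; digest with HpaI 2h at 37 C; run capillary electrophoresis. Activity fitted both directions against DMSO.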

[16] = ATG_TCF_b_cat_CIS: Attagene CIS-FACTORIAL HepG2 Assay for human T-Cell-Factor with beta-catenin (TCF/b-cat) (AID 2282965); details: HepG2 TCF/beta-catenin cis-reporter transcription, actives raise or lower the signal
Procedure, shortened: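 Using capillary electrophoresis as the read-out, labelled reporter cDNA fragments from transiently transfected HepG2 were sized and quantified. Exposure lasted 24 hours; activity in either direction was referenced to DMSO.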

[17] = ATG_Sox_CIS: Attagene CIS-FACTORIAL HepG2 Assay for human SRY-box transcription factor (SOX) (AID 2282960); details: HepG2 Attagene cis-factorial SOX reporter, mRNA; actives raise or lower the signal
Procedure, shortened: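 Transient MRTU transfection of HepG2; 24 h compound incubation; TriZol RNA, oligo(dT) RT, PCR, 6-FAM primer extension, HpaI cut, CE. Bidirectional fit, DMSO = baseline.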

[18] = target: Transcription factor Sp1 (Homo sapiens) (UniProt P08047); experiment: ATG_Sp1_CIS: Attagene CIS-FACTORIAL HepG2 Assay for human Specificity Protein 1 (Sp1) (AID 2282961); details: HepG2 Sp1 cis-reporter transcription, actives raise or lower the signal
Chain of Transcription factor Sp1 (Homo sapiens) (P08047 whole entry, looked up): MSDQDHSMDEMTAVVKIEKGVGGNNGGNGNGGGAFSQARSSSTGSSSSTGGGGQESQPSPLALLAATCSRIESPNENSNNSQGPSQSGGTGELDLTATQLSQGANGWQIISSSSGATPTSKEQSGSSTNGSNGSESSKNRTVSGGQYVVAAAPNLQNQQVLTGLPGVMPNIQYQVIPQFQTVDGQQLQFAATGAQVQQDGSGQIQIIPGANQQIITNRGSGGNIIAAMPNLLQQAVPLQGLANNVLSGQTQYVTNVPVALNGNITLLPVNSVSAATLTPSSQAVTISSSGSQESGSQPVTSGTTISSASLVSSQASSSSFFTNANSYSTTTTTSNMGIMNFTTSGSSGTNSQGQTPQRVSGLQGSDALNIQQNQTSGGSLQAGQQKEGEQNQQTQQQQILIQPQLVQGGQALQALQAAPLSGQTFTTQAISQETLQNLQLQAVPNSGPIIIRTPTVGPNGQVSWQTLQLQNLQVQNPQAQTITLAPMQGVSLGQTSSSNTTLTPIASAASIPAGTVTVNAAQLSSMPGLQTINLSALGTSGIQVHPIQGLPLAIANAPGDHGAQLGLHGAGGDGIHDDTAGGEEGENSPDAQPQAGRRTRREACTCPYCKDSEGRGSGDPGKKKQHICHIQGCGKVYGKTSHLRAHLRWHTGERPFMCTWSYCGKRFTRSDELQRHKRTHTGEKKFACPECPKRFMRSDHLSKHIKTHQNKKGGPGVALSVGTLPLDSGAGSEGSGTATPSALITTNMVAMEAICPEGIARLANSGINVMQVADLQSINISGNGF
Procedure, shortened: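 Endogenous Sp1 activity was gauged in human liver HepG2 cells bearing transfected reporter units under a cis-regulating promoter. After 24 h dosing, reporter mRNA was quantified by RT-PCR with capillary electrophoresis, and activity fitted bidirectionally versus DMSO.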

[19] = target: Signal transducer and activator of transcription 3 (Homo sapiens) (UniProt P40763); experiment: ATG_STAT3_CIS: Attagene CIS-FACTORIAL HepG2 Assay for human Signal Transducer and Activator of Transcription 3 (STAT3) (AID 2282963); details: HepG2, Attagene cis-factorial STAT3 reporter transcription; actives raise or lower the signal
Chain of Signal transducer and activator of transcription 3 (Homo sapiens) (P40763 whole entry, looked up): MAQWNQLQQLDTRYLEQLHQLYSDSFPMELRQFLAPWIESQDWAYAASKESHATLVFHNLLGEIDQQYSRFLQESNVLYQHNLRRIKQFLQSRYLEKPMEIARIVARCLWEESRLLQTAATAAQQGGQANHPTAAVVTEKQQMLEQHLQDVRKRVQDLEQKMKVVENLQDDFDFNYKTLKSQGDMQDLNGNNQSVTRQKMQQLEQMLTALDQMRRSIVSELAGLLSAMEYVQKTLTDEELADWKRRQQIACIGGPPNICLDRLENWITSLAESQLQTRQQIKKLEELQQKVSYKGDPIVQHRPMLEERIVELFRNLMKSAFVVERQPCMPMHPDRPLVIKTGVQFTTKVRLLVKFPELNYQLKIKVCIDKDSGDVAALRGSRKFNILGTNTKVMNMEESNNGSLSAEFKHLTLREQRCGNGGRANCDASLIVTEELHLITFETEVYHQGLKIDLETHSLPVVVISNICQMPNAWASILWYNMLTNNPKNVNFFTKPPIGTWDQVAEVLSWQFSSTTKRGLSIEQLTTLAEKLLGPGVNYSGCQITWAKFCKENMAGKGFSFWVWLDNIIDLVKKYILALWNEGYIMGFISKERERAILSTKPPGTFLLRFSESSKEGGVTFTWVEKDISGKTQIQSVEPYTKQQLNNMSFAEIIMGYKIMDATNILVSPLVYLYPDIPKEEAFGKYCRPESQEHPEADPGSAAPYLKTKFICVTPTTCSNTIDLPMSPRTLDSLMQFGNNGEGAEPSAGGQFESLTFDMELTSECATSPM
Procedure, shortened: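 Uses human liver HepG2 transiently carrying cis-regulated reporter transcription units. Following 24 h dosing, reporter mRNA induction was detected by RT-PCR and capillary electrophoresis, analysed bidirectionally versus DMSO.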

[20] = target: Bile acid receptor (Homo sapiens) (UniProt Q96RI1); experiment: ATG_IR1_CIS: Attagene CIS-FACTORIAL HepG2 Assay for human Nuclear Receptor Subfamily 1 Group H Member 4 (NR1H4), IR1 submotif (AID 2282946); details: IR1 reporter transcription, actives raise or lower the signal
Chain of Bile acid receptor (Homo sapiens) (Q96RI1 whole entry, looked up): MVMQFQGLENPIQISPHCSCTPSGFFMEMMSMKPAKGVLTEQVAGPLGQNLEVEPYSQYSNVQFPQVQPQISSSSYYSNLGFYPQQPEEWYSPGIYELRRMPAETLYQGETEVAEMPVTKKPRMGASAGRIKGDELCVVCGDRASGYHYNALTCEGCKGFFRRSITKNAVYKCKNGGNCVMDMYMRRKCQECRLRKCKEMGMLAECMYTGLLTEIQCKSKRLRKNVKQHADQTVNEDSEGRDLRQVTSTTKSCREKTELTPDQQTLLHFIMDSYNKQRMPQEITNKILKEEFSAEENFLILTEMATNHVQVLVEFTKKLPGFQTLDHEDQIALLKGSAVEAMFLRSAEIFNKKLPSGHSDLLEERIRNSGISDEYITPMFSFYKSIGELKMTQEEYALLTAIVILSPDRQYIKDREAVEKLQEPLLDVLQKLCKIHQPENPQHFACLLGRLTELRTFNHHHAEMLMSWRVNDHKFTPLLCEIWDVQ
Procedure, shortened: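 Readout: reporter transcript levels by RT-PCR with fluorescent capillary electrophoresis, from HepG2 cells transiently transfected with multiplexed cis-regulated reporters and dosed 24 h. Gain- or loss-of-signal fitted versus DMSO negative control.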

CC1=C(C)S(=O)(=O)CCS1(=O)=O
outcome [1]: inactive | outcome [2]: inactive | outcome [3]: inactive | outcome [4]: inactive | outcome [5]: inactive | outcome [6]: inactive | outcome [7]: inactive | outcome [8]: inactive | outcome [9]: inactive | outcome [10]: inactive | outcome [11]: inactive | AC50 [12]: 89.5 µM (active) | outcome [13]: inactive | outcome [14]: inactive | outcome [15]: inactive | outcome [16]: inactive

CC1(C)C(=O)NC(=O)N1CO
outcome [1]: inactive | outcome [2]: inactive | outcome [3]: inactive | outcome [4]: inactive | outcome [5]: inactive | outcome [6]: inactive | outcome [7]: inactive | outcome [8]: inactive | outcome [9]: inactive | outcome [10]: inactive | outcome [11]: inactive | outcome [12]: inactive | outcome [13]: inactive | outcome [17]: inactive | outcome [18]: inactive | AC50 [14]: 150 µM (active) | outcome [19]: inactive | outcome [15]: inactive | outcome [16]: inactive

c1ccc2occc2c1
outcome [20]: inactive | outcome [2]: inactive | outcome [3]: inactive | outcome [4]: inactive | outcome [5]: inactive | outcome [6]: inactive | outcome [7]: inactive | outcome [9]: inactive | outcome [10]: inactive | outcome [11]: inactive | outcome [13]: inactive | outcome [17]: inactive | outcome [18]: inactive | outcome [14]: inactive | outcome [19]: inactive | outcome [15]: inactive | outcome [16]: inactive

O=C(O)c1[nH]n(-c2ccc(S(=O)(=O)O)cc2)c(=O)c1N=Nc1ccc(S(=O)(=O)O)cc1
outcome [20]: inactive | outcome [2]: inactive | outcome [3]: inactive | outcome [4]: inactive | outcome [5]: inactive | outcome [6]: inactive | outcome [7]: inactive | outcome [9]: inactive | outcome [10]: inactive | AC50 [11]: 69.5 µM (active) | outcome [12]: inactive | outcome [13]: inactive | outcome [17]: inactive | outcome [18]: inactive | outcome [14]: inactive | outcome [19]: inactive | outcome [15]: inactive | outcome [16]: inactive

NC=O
outcome [20]: inactive | outcome [2]: inactive | outcome [3]: inactive | outcome [4]: inactive | outcome [5]: inactive | outcome [6]: inactive | outcome [7]: inactive | outcome [10]: inactive | outcome [11]: inactive | outcome [12]: inactive | outcome [13]: inactive | outcome [17]: inactive | outcome [14]: inactive | outcome [15]: inactive | outcome [16]: inactive

CC(C)OC(=O)C(C)(C)Oc1ccc(C(=O)c2ccc(Cl)cc2)cc1
outcome [20]: inactive | outcome [1]: inactive | AC50 [2]: 49 µM (active) | outcome [3]: inactive | outcome [4]: inactive | outcome [6]: inactive | outcome [7]: inactive | outcome [9]: inactive | AC50 [10]: 27.7 µM (active) | AC50 [11]: 12.3 µM (active) | AC50 [13]: 27.5 µM (active) | outcome [17]: inactive | outcome [18]: inactive | outcome [14]: inactive | AC50 [15]: 22.6 µM (active) | outcome [16]: inactive

CC(=O)OC1CC(C)OC(C)O1 (stereo not given)
outcome [20]: inactive | outcome [1]: inactive | outcome [2]: inactive | outcome [3]: inactive | outcome [4]: inactive | outcome [5]: inactive | outcome [6]: inactive | outcome [8]: inactive | outcome [9]: inactive | outcome [10]: inactive | outcome [11]: inactive | outcome [12]: inactive | outcome [13]: inactive | outcome [17]: inactive | outcome [18]: inactive | outcome [14]: inactive | outcome [19]: inactive | outcome [15]: inactive | outcome [16]: inactive
